Pin1 inh: blocks the human prolyl isomerase Pin1 | AID 504891 | Potency, µM (series often up to 115 µM), inactives show top-dose activity, negative = inhibition, usual class: inhibitors | Q13526 | 0.009% of 390,000 active | Pin1 FP peptide displacement, HiFluor488, 10 min; active = well fitted inhibition curve with a large enough effect in the polarisation, with a control signal flat, not every such curve was filed as active; inconclusive = small, poorly fitted or top-dose-only effect, or effect the other way, or a change in a side signal; inactive = no such curve, though single readings can be large or run the other way; the % refers to the polarisation; also: potency is read from the fitted curve at half-maximal effect
Target sequence (Q13526 whole entry, looked up): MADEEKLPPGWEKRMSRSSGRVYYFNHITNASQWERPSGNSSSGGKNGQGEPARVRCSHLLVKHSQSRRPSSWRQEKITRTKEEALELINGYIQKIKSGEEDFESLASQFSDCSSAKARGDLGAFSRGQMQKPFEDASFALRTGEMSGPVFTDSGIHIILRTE
PGK inhibitor: blocks T. brucei phosphoglycerate kinase; P07378; PGK/GAPDH coupled, Kinase-Glo luminescence, 60 min; Potency, µM (top dose mostly 57.5 µM), without a hit: at the top dose activity change, negative = inhibition, most hits filed as inhibitors; 0.043% of 380,000 active; active = well fitted inhibition curve with a large enough effect; inconclusive = small, poorly fitted or top-dose-only effect; inactive = no such curve, though single readings can be large or run the other way; also: potency is read from the fitted curve at half-maximal effect; nearly all actives have a fitted effect of over 60% in size
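Luminescent ATP detection (Kinase-Glo Plus) follows a 60-minute room-temperature incubation, with wells lacking PGK as controls. Buffer: 100 mM TEA (pH 7.6), 5 mM MgCl2, 0.01% Tween-20. Coupling enzyme GAPDH (100 nM final) supplies unstable 1,3-BPG in-well.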
PI5P4K alpha inh: PI5P4K alpha (human) kinase inhibition; 1.2% of 330,000 active; P48426; max response, %; PI5P4Kalpha enzyme, ADP-Glo luminescence, 60 min; stronger effect = lower value; active = max response of -50% or lower; inconclusive = between -30% and -50%; inactive = -30% or higher; also: value at the top dose of about 77 µM
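Enzyme plus substrate dispensed, test compounds pinned in, then ATP (5 microM final) added. After 60 min at RT, ADP-Glo reagent 1 for 45 min and reagent 2 for 30 min preceded luminescence imaging.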
PI4K2A block: inhibitors of human PI4K2A | Q9BTU6 | purified PI4K2A, ADP-Glo luminescence, 1 h; stronger effect = lower value | activity change, negative = inhibition, % at 76.9 µM | 0.13% of 420,000 active | AID 1346378; in the data active = activity change below about -50%; inconclusive = mostly about -30% to -49%;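 also: -100% = wells without enzyme as full effect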
Target sequence (Q9BTU6 whole entry, looked up): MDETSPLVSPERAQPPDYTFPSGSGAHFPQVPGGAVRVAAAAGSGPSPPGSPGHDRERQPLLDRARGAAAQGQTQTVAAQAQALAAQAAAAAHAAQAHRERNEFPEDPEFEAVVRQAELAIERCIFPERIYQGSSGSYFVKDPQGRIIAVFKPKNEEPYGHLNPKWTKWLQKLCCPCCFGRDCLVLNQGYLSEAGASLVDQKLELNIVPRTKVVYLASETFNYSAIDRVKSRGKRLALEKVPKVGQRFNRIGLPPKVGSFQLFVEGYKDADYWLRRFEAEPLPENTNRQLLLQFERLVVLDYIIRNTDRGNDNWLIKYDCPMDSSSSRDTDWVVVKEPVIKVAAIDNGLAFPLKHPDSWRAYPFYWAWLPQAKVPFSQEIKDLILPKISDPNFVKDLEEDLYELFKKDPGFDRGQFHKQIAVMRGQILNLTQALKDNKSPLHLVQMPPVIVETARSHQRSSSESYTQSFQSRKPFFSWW
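In this quantitative HTS, ADP production by PI4K2A was quantified luminescently after 1 h at ambient temperature; 100 microM adenosine served as plate-quality control.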
* hit, by the source's call; i = inactive; u = inconclusive; x = no result shown; ! = not confirmed by another sample; [ ] = another dose, or the depositor's remark. This is one part of a sample in which hits are shown more often than they occur. Unless noted, % is scaled to controls: 0 for no effect and ±100 for the full control effect.

SMILES	Pin1 inh	PGK inhibitor	PI5P4K alpha inh	PI4K2A block
CCOc1ccc(NC(=O)CSc2nc(N)c(-c3ccccc3)c(=O)[nH]2)cc1	-4.2%	-10.2%	-10.7	3.2
Oc1ccc(/C=N/Nc2ccnc3cc(Cl)ccc23)c(O)c1O	u	-2.2%	-74.4*	-14.3
Cc1ccc(Cl)cc1Nc1nc(N2CCOCC2)nc(N2CCOCC2)n1	-0.9%	-6.9%	3.8	-4.3
CC1(C)CCN2CCC(C)(C)c3c(O)ccc1c32	u	8.2%	-54.5*	-11.3
Cc1c(N=C2C=C(Br)C(=O)C(Br)=C2)c(=O)n(-c2ccccc2)n1C	0.2%	1.8%	-78.5*	0.2
Cc1ccc(NS(=O)(=O)c2ccc3c(c2)CCC(=O)N3)cc1F	-9.1%	x	x	x
Cc1cc(/C=C(/C#N)c2nc3ccccc3[nH]2)c(C)n1-c1cc(C(=O)O)cc(C(=O)O)c1	u	u	-78.9*	-15.4
COc1cccc(N2C(=O)c3ccccc3C2=O)n1	0.0%	x	x	x
Cc1ccc(S(=O)(=O)Nc2cc(C)cn(Cc3ccc(F)cc3)c2=O)cc1	u	-8.2%	6.8	-11.5
COC(=O)CCCCC(CCSS/C(CCO)=C(\C)N(C=O)Cc1cnc(C)nc1N)SC(C)=O (centres undefined)	x	x	x	1.2
CC(C)CCN1C(=O)c2ccc(C(=O)Nc3ccccc3C(=O)O)cc2C1=O	0.1%	-0.3%	-60.3*	0.4
COc1ccc(S(=O)(=O)c2c(N)n(Cc3ccco3)c3nc4ccccc4nc23)cc1	u	-8.2%	-88.8*	u
O=C(/C=C\c1ccco1)c1ccc(NC(=O)c2ccco2)cc1	u	-7.9%	-56.4*	1.1
O=C(O)c1ccc(-n2cccc2/C=C2/NC(=O)N(c3cccc(Cl)c3)C2=O)cc1	x	u	-78.8*	-10.3
Cn1nnnc1SCC(=O)N1N=C(c2ccc(Cl)cc2)CC1c1ccco1 (centres undefined)	-2.9%	-8.5%	0.9	1.6
c1ccc2[nH]c(CCCc3nc4ccccc4[nH]3)nc2c1	2.0%	i	2.3	-2.5
CC(C)n1c(CNC(=O)c2ccccc2F)nnc1SCC(=O)NC1CCCCC1	0.8%	i	-71.4*	-3.0
CCCc1cc(=O)[nH]c(Nc2cc(Cl)ccc2OC)n1	-2.1%	-5.3%	x	-0.1
CCOc1ccc(NC(=S)NC(=O)/C=C/c2ccco2)cc1	3.2%	6.4%	-12.0	-4.2
CCOc1ccc(Nc2nc(N)c3ccccc3n2)cc1	-8.3%	u	-27.9	-79.8*
COc1ccc(C(=O)COC(=O)c2cccnc2Cl)c(OC)c1	u	i	-74.5*	-11.6
CCOC(=O)CSc1nc2sc(C)c(C)c2c(=O)[nH]1	5.3%	-5.9%	-4.1	-2.6
Cc1ccc(/C=N/Nc2cc(C)nc(NCc3ccccc3)n2)cc1	u	i	-3.7	13.4
CCN1CCN(Cc2ccc(NC(=O)c3ccc(C)c(NC(=O)c4c[nH]c5cc(C(F)(F)F)ccc5c4=O)c3)cc2C(F)(F)F)CC1	31.0%	9.9%	-67.0*	-2.6
O=[S+]([O-])(c1ccc2c(c1)OCCO2)N1CCN([S+](=O)([O-])c2ccc(F)cc2Br)CC1	-0.6%	x	x	x
SMILES	Pin1 inh	PGK inhibitor	PI5P4K alpha inh	PI4K2A block
COc1ccc(C2Nc3ccccc3C(=O)N2CCO)cc1COc1ccc(NC(C)=O)cc1 (centres undefined)	-2.9%	x	x	x
Nc1ccc(N2CCCCC2)cc1N1CCCCC1	-3.2%	-1.0%	4.8	-6.7
COc1ccc(-n2cc(C(=O)OCc3ccc(F)c(F)c3)c3ccccc3c2=O)cc1	2.7%	10.0%	x	3.4
O=C(O)CCNc1cc(N2CCN(C(=O)c3ccco3)CC2)c2noc3c2c1C(=O)c1ccccc1-3	u	u	-58.4*	-61.0*
CCOC(=O)C1CCN(C(=O)Nc2ccc3nc(-c4ccco4)c(-c4ccco4)nc3c2)CC1	u	u	-70.2*	u
CN(C)CCCN(C(=O)c1ccc([N+](=O)[O-])s1)c1nc2cc3c(cc2s1)OCCO3	-2.5%	-5.5%	-4.9	-7.2
COc1ccc(-c2noc(=O)n2Cc2ccccc2F)cc1	-7.0%	i	-0.8	3.2
Cc1cccc(C)c1OCc1nnc(NC(=O)CSc2ccc(Cl)cc2)s1	9.7%	i	2.1	-6.2
CCCCCCNC(=O)N[C@@H](C(=O)NCCC[C@H]1CN2C(=NC[C@@H]2Cc2ccccc2)N1CCc1cccc(OC)c1)C(C)C	-0.6%	-3.1%	-82.9*	-16.3
O=C1C(=O)C(Cl)=C(Cl)C(Cl)=C1Cl	x	x	-54.1*	-29.4
O=S(=O)(c1c(F)cccc1F)N1CCN(S(=O)(=O)c2c(F)cccc2F)CC1	5.3%	x	x	x
CC(C)(C)N=Cc1c(O)ccc2oc3c(c12)CCCC3	x	-6.6%	-2.1	-7.1
Cc1nonc1C(=O)N/N=C/c1ccc(O)cc1O	-1.4%	u	-13.5	-79.4*
O=C(Nc1ccc2nc(-c3ccco3)c(-c3ccco3)nc2c1)N1CCCCCC1	u	-19.4%	x	-50.6*
Cc1ccc2nc(N3C(=O)C(O)=C(C(=O)c4ccc(C)o4)C3c3ccc(O)cc3)sc2c1 (centres undefined)	28.6%	-4.6%	-57.8*	6.7
Cc1ccc(C(=O)O/N=C(\N)c2ccccn2)c(Cl)c1	-8.9%	u	-62.0*	-70.1*
CCCCCCCCCC(=O)O	-10.3%	0.9%	-1.6	-2.2
N#Cc1ccsc1NC(=O)COC(=O)CCS(=O)(=O)c1ccccc1	13.4%	-4.3%	-55.8*	2.3
CCCC[C@@H]1CCCO[C@@](C(=O)NCc2ccc(C)o2)(C(F)(F)F)C1	-4.8%	-4.8%	-54.0*	-3.2
Cc1ccc(NC(=O)c2cc(N3C(=O)CCC3=O)ccc2N2CCOCC2)cc1	-10.0%	i	4.5	0.4
Cc1ccc(-c2csc(NC(=O)/C=C/c3ccco3)c2C(=O)O)cc1	u	-16.1%	-71.5*	-1.3
CC1CCN(C(=O)CSc2nc3c([nH]c4ccccc43)c(=O)n2-c2ccccc2)CC1	-2.2%	-2.9%	x	-9.8
O=C(NCc1ccccc1Br)c1cccs1	x	x	-6.5	1.4
CC(C)(C)NC(=O)CSc1nc2scc(-c3ccccc3)c2c(=O)[nH]1	36.4%	i	0.2	-3.0
CCN1CCN(Cc2ccc(NC(=O)c3cc(NC(=O)c4cncc(-c5cccs5)c4)cc(OC)c3)cc2C(F)(F)F)CC1	24.2%	3.2%	-67.2*!	-2.7
SMILES	Pin1 inh	PGK inhibitor	PI5P4K alpha inh	PI4K2A block
Cc1c2ccccc2cc[n+]1CCCS(=O)(=O)[O-]	-9.5%	-1.1%	-0.5	-5.8
COc1ccc(S(=O)(=O)NCc2cccnc2)cc1NC(=O)c1ccccc1C	u	-8.1%	-72.9*	-5.2
O=C(N/N=C/c1ccc(-c2ccc(Cl)c(C(=O)O)c2)o1)c1cc2c(ccc3ccccc32)o1	x	u	-79.8*	-5.7
O=C1NC(=S)SC1=Cc1cccs1	-14.5%	i	-67.5*	-9.0
Fc1ccc(Nc2cncc(-c3ccsc3)c2)cc1Cl	x	x	-22.5	-50.3*
CC(=O)NCCn1c(SCc2ccccc2F)nc2ccccc2c1=O	0.0%	-7.9%	x	-5.6
O=S1(=O)N=C(Oc2cccc(Cl)c2)c2ccccc21	-6.3%[163 µM]	x	x	x
CCSC1=NSC2=NC(=O)/C(=C\c3coc4ccccc4c3=O)C(=N)N12	u	-6.6%	-59.3*	-8.0
O=C(c1cccs1)C1CCN(c2ncnc3sccc23)CC1	x	x	x	-3.1
